This is part of a sample that, as a whole, favours compounds with a hit. Of some 83,000 tested, about 20% had one in any assay.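 96-well plates, one dose, 48 hours. Percent growth reported; active if below 10.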 Unmarked numbers belong to inactive results. Calls of active or inactive are those of the source.

We go through twelve compounds from PubChem BioAssay (NCI).

Test systems include NCI-H23 lung; NCI-H226 lung; NCI-H322M lung; HOP-62 NSCLC; NCI-H460 lung; HOP-92 NSCLC; NCI-H522 lung; A549/ATCC NSCLC; 786-0 renal; COLO 205 colon.
Common to all, as to experiment: NCI-60 one-dose screen, 48 h (100 = growth as untreated, 0 = no growth, -100 = all killed)
Common to all, as to settings: 10 µM unless noted

Consider `COc1ccc2ccccc2c1/C=C1\SC(=Nc2ccc(O)cc2)NC1=O`, for which the growth in the assay with NCI-H23 lung was 19.3%; in the assay with NCI-H226 lung, -5.11% (active); with NCI-H322M lung it was 32.7%; in the assay with HOP-62 NSCLC, 23.8%; with NCI-H460 lung, 11.1%; in the assay with HOP-92 NSCLC, 18.3%. The growth in the assay with NCI-H522 lung was -24% (active); with A549/ATCC NSCLC it was 11.5%; in the assay on 786-0 renal, 17.7%; in the assay on COLO 205 colon it was -22.2% (active).
`COc1ccc2c(c1)N=c1c-2cc2c(O)[nH]c(=S)n2c1=O`: the growth with NCI-H23 lung was 43.1%; in the assay with NCI-H226 lung it was 46.1%; with NCI-H322M lung it was 78.1%; with HOP-62 NSCLC, 36.6%; in the assay on NCI-H460 lung, 83.1%; with HOP-92 NSCLC, 71.3%. Further, the growth in the assay on NCI-H522 lung is -9.92% (active); in the assay with A549/ATCC NSCLC it was 65.8%; with 786-0 renal it was 35.3%; with COLO 205 colon it was 30.7%.
Take `CC(C)(C)OC(=O)N1C/C(=C\c2ccc(F)cc2)C(=O)/C(=C/c2ccc(F)cc2)C1`: the growth was -77.7% (active) with NCI-H23 lung; -43.8% (active) in the assay on NCI-H226 lung; 29.6% in the assay on NCI-H322M lung; 14.6% in the assay on HOP-62 NSCLC; 1.19% (active) in the assay on NCI-H460 lung; -30.5% (active) in the assay with HOP-92 NSCLC. Also, the growth is -89% (active) in the assay on NCI-H522 lung, 35.3% in the assay with A549/ATCC NSCLC, -74.8% (active) with 786-0 renal and -47.2% (active) in the assay with COLO 205 colon.
As to `Cc1ccc2c(c1)nc(-c1ccccc1)n2CC(=O)N=Nc1c(O)[nH]c2ccc(Cl)cc12`, the growth was -66% (active) with NCI-H23 lung; -53.5% (active) with NCI-H226 lung; -53.8% (active) with NCI-H322M lung; -79.7% (active) in the assay on HOP-62 NSCLC; -68.9% (active) in the assay with NCI-H460 lung; -74.2% (active) with HOP-92 NSCLC. For the same compound, the growth is -75% (active) in the assay with NCI-H522 lung, -18.7% (active) in the assay on A549/ATCC NSCLC, -92% (active) with 786-0 renal and -87.6% (active) in the assay on COLO 205 colon.
Take `CC[C@@]12CC(C(=O)OC)=C3Nc4cc5c(cc4[C@@]34CCN(C[C@H]3O[C@H]31)[C@@H]24)[C@@H]1[C@H](O5)[C@@H](O)[C@@]2(CC)CC(C(=O)OC)=C3Nc4cc(O)ccc4[C@@]34CCN1[C@@H]24`: the growth was -53.9% (active) with NCI-H23 lung; -50.9% (active) in the assay with NCI-H226 lung; -43% (active) in the assay with NCI-H322M lung; -54.4% (active) with HOP-62 NSCLC; -26.6% (active) in the assay on NCI-H460 lung; -27.3% (active) in the assay on HOP-92 NSCLC. In addition, the growth with NCI-H522 lung was -44.9% (active); with A549/ATCC NSCLC, 4.31% (active); in the assay with 786-0 renal it was -89.3% (active); in the assay with COLO 205 colon, -61.5% (active).
Regarding `Oc1ccc(F)c(Nc2nc(SCCN3CCOCC3)nc3c2cnn3CC(Cl)c2ccc(Br)cc2)c1` (stereo not given), the growth in the assay with NCI-H23 lung is 26.3%; with NCI-H226 lung it was 29.2%; with NCI-H322M lung, 80.2%; in the assay on HOP-62 NSCLC, 30.3%; with NCI-H460 lung, 3.31% (active); in the assay on HOP-92 NSCLC it was 1.93% (active). Also, the growth with NCI-H522 lung was 29.2%; with A549/ATCC NSCLC, 23.9%; in the assay with 786-0 renal it was 61.2%; in the assay on COLO 205 colon, 94.6%.
`CC[C@]12C=CCN3CC[C@@]4(c5ccc(OC)cc5N(C)[C@H]4[C@@](O)(C(=O)OC)[C@@H]1OC(=O)CCC[P+](c1ccc(OC)cc1)(c1ccc(OC)cc1)c1ccc(OC)cc1)[C@@H]32`: the growth in the assay with NCI-H23 lung was -92.5% (active); in the assay on NCI-H226 lung it was -80.3% (active); in the assay on NCI-H322M lung, -97.7% (active); in the assay on HOP-62 NSCLC, -81.6% (active); with NCI-H460 lung, -85.2% (active); with HOP-92 NSCLC, -82.9% (active). The growth is -89.4% (active) in the assay with NCI-H522 lung, -91.4% (active) with A549/ATCC NSCLC, -89.5% (active) in the assay on 786-0 renal and -64.4% (active) with COLO 205 colon.
`O=C(c1ccc(O)cc1)C1[C@H](c2ccc(Cl)cc2)[C@@H](c2ccccc2)NC12C(=O)Nc1ccc(Br)cc12` (stereo not given in full): the growth was -58.7% (active) in the assay with NCI-H23 lung; -54.7% (active) in the assay on NCI-H226 lung; -4.19% (active) in the assay with NCI-H322M lung; -28.9% (active) in the assay with HOP-62 NSCLC; -45.9% (active) in the assay on NCI-H460 lung; -32.2% (active) with HOP-92 NSCLC. In addition, the growth is -20.8% (active) in the assay on NCI-H522 lung, 5.99% (active) in the assay on A549/ATCC NSCLC, -52.1% (active) with 786-0 renal and -86.3% (active) in the assay with COLO 205 colon.
Regarding `COc1cc(/C=C/C(=O)c2cnn(-c3cc(=O)[nH]c4ccccc34)c2C)cc(OC)c1OC`, the growth with NCI-H23 lung was 3.65% (active); in the assay with NCI-H226 lung, 21.9%; in the assay on NCI-H322M lung, 12.8%; in the assay with HOP-62 NSCLC, -1.9% (active); with NCI-H460 lung, 7.98% (active); with HOP-92 NSCLC, 23.3%. For the same compound, the growth is -18.1% (active) with NCI-H522 lung, 7.4% (active) in the assay with A549/ATCC NSCLC, 18.2% with 786-0 renal and 4.15% (active) in the assay with COLO 205 colon.
Regarding `O=C(N/N=C/c1occc1Br)c1[nH]c2ccc(Br)cc2c1-c1ccccc1`, the growth was -100% (active) in the assay with NCI-H23 lung; -82.5% (active) in the assay on NCI-H226 lung; -81.2% (active) in the assay with NCI-H322M lung; -69.1% (active) with HOP-62 NSCLC; -86.2% (active) in the assay on NCI-H460 lung; -74.1% (active) in the assay with HOP-92 NSCLC. In addition, the growth with NCI-H522 lung was -86.9% (active); with A549/ATCC NSCLC, -41.7% (active); in the assay on 786-0 renal it was -76.6% (active); in the assay on COLO 205 colon, -73.5% (active).
In the case of `CN(C)c1nc(NCCNS(=O)(=O)c2ccc(C(=O)/C=C/c3ccccc3)cc2)nc(N2CCOCC2)n1`, the growth in the assay with NCI-H23 lung was 93.2%; in the assay on NCI-H226 lung it was 82.6%; in the assay with NCI-H322M lung, 96.9%; in the assay on HOP-62 NSCLC it was 108%; with NCI-H460 lung, 101%; in the assay on HOP-92 NSCLC, 94.9%. The growth is 67.5% with NCI-H522 lung, 78.8% in the assay on A549/ATCC NSCLC, 66.4% with 786-0 renal and 105% with COLO 205 colon.
Take `COC(=O)c1c(C(=O)OC)c2c3ccccc3c3ccccc3n2c1C(=O)C(C)(C)C`: the growth is 82.8% with NCI-H23 lung; 85.7% in the assay on NCI-H226 lung; 105% in the assay with NCI-H322M lung; 118% in the assay on HOP-62 NSCLC; 80.3% with NCI-H460 lung; 55.7% in the assay on HOP-92 NSCLC. Moreover, the growth in the assay with NCI-H522 lung is 73.6%; in the assay with A549/ATCC NSCLC it was 101%; with 786-0 renal it was 86.6%; with COLO 205 colon it was 80.1%.
